# Results from PubChem BioAssay (EPA / NIEHS).
# Inconclusive results are not listed. Active and inactive are the calls of the source. How the source made its calls, unless noted: active means hit-call score of the fitted dose curve at least 0.9, where 1 is the maximum; inconclusive means response in the unintended direction; inactive means score below 0.9.
# Key:
# [1] = molecular target: Nucleoli Translocation, AR (gene 367) (UniProt P10275); experiment: UPITT_HCI_U2OS_AR_TIF2_Nucleoli_Antagonist: University of Pittsburgh U2OS Androgen Receptor-Transcriptional Intermediary Factor 2 (AR-TIF2) Antagonism High Content Imaging Assay for Nucleoli Translocation (AID 2283997)
# In short: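 Measured quantity was AR-RFP fluorescence localized to nucleoli in engineered U2OS cells also bearing TIF2-GFP, acquired on automated high-content imagers. Primary testing used 20 uM compound; actives were confirmed in triplicate wells.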
# [2] = molecular target: Nucleoli Translocation, AR (gene 367) (UniProt P10275); experiment: UPITT_HCI_U2OS_AR_TIF2_Nucleoli_Agonist: University of Pittsburgh U2OS Androgen Receptor-Transcriptional Intermediary Factor 2 (AR-TIF2) Agonism High Content Imaging Assay for Nucleoli Translocation (AID 2283998)
# In short: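 Nucleolar translocation of AR-RFP, with TIF2-GFP coexpressed in human osteosarcoma U2OS, imaged by high-content fluorescence. Compounds tested singly at 20 uM final, confirmed in triplicate, then titrated 0.195–50 uM final; gain-of-signal relative to DMSO.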
# [3] = system: DIO1 (gene 1733); experiment: CCTE_GLTED_hDIO1: CCTE's human Deiodinase 1 (DIO1) Inhibition Assay, Great Lakes Toxicology and Ecology Division (GLTED) Lab (AID 2283987);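 further: isolated human DIO1 enzyme in a cell-free setup rather than cells; enzyme activity read as free iodide liberated from substrate via Sandell-Kolthoff colorimetry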
# In short: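 Inhibition read as reduced iodide release: after 3 h of human DIO1 with chemical, free iodide is quantified colorimetrically (Sandell-Kolthoff cerium/arsenic reaction). Triplicate plates, DMSO baseline.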
# [4] = molecular target: PGR (gene 5241) (UniProt P06401); experiment: TOX21_PR_BLA_Followup_Antagonist_ratio: Tox21 HEK293 Progesterone Receptor (PR) Antagonism Beta-lactamase Follow-Up Assay, Ratio (AID 2283934)
# In short: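 HEK293T PR-UAS-bla, 2% CS-FBS; 6 hr plating, then cpd + R5020 (1 nM final), 16 hr 37C/5% CO2. B/G FRET substrate 2 h RT. Ratio ch2/ch1 vs DMSO; CellTiter-Glo viability multiplexed, autofluorescence checked.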
# [5] = TOX21_PR_BLA_Followup_Agonist_viability: Viability Assessment in the Tox21 HEK293 Progesterone Receptor (PR) Agonism Beta-lactamase Follow-Up Assay (AID 2283935);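 further: cells exposed to compound for 16 hr at 37 °C; signal loss means lower viability so actives are cytotoxic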
# In short: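 HEK293T PR-UAS-bla, 3,000 cells/well, 2% CS-FBS; 6 hr pre-incubation; cpd in DMSO, 16 hr 37C; LiveBLAzer 2 hr RT, then CellTiter-Glo 30 min RT, luminescence. Decrease = lost viability.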
# [6] = TOX21_PR_BLA_Followup_Antagonist_viability: Viability Assessment in the Tox21 HEK293 Progesterone Receptor (PR) Antagonism Beta-lactamase Follow-Up Assay (AID 2283936);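 further: hits lower the luminescence signal meaning cytotoxicity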
# In short: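 PR-UAS-bla HEK293T cells (3,000/well, 2% charcoal-stripped FBS) given compound plus R5020 agonist, 16 h at 37C. CellTiter-Glo added after bla read, 30 min at room temperature; luminescence loss indicates cytotoxicity.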
# [7] = molecular target: PGR (gene 5241) (UniProt P06401); experiment: TOX21_PR_LUC_Followup_Antagonist: Tox21 HEK293 Progesterone Receptor (PR) Antagonism Luciferase Follow-Up Assay (AID 2283938);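 further: curve fitted upward as signal gain over DMSO baseline despite antagonist label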
# In short: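 Luminescence from ONE-Glo was measured 30 min after reagent addition, following 16 h exposure of HEK293-PR-A-luc cells (3,000/well, plated 5 h earlier) to DMSO-dissolved compounds at 37C; DMSO served as baseline.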
# [8] = molecular target: Ratio of Nucleoli Translocation and Cytoplasm, AR (gene 367) (UniProt P10275); experiment: UPITT_HCI_U2OS_AR_TIF2_Nucleoli_Cytoplasm_Ratio_Antagonist: University of Pittsburgh U2OS Androgen Receptor-Transcriptional Intermediary Factor 2 (AR-TIF2) Antagonism High Content Imaging Assay for Ratio of Nucleoli Translocation and Cytoplasm (AID 2283999);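 further: antagonists lower the DHT-driven ratio of nucleolar to cytoplasmic red signal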
# In short: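 Human osteosarcoma U2OS line, AR fused to RFP, coactivator TIF2 fused to GFP. Cpds 20 uM final, 0.2% DMSO (screen); 0.195–50 uM final, 0.5% DMSO (CRC). Endpoint: nucleoli/cytoplasm red signal ratio, DHT as baseline, loss-of-signal antagonist mode.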
# [9] = TOX21_PR_LUC_Followup_Agonist_viability: Viability Assessment in the Tox21 HEK293 Progesterone Receptor (PR) Agonism Luciferase Follow-Up Assay (AID 2283941);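 further: loss of signal means cytotoxicity so actives lower viability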
# In short: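 Cells were kept 5 days in charcoal-stripped serum medium before plating HEK293-PR-A-luc at 3,000 cells/well. After 5 h they received DMSO-dissolved compound and incubated 16 h at 37C. Viability was taken from CellTiter-Glo ATP luminescence.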
# [10] = CEETOX_H295R_DOC_noMTC: CeeTox H295R High-throughput Steroidogenesis Assay for DOC, maximum tolerated concentration (MTC) filtered results only (AID 2283918; active means hit-call score of the fitted dose curve at least 0.9, where 1 is the maximum; inactive means score below 0.9); details: actives raise or lower the signal
# In short: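 11-Deoxycorticosterone secreted by human adrenal H295R cells quantified by HPLC-MS/MS after 48 h chemical exposure (0.1% DMSO), following 48 h 10 uM forskolin prestimulation. Concentrations not filtered by MTT-derived MTC; bidirectional fitting.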
# [11] = CEETOX_H295R_PROG_noMTC: CeeTox H295R High-throughput Steroidogenesis Assay for Progesterone (PROG), maximum tolerated concentration (MTC) filtered results only (AID 2283920; active means hit-call score of the fitted dose curve at least 0.9, where 1 is the maximum; inactive means score below 0.9); details: actives raise or lower the signal
# In short: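 H295R cells; forskolin 10 uM x 48 h prestim; test cpd 48 h, 0.1% DMSO final; media progesterone via LC-MS/MS; bidirectional fit vs DMSO; no MTT-based MTC filter applied.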
# [12] = CEETOX_H295R_TESTO_noMTC: CeeTox H295R High-throughput Steroidogenesis Assay for Testosterone (TESTO), maximum tolerated concentration (MTC) filtered results only (AID 2283924; active means hit-call score of the fitted dose curve at least 0.9, where 1 is the maximum; inactive means score below 0.9); details: actives raise or lower the signal
# In short: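 H295R cells prestimulated 48 h with 10 uM forskolin, then exposed 48 h to chemicals in 0.1% DMSO final. Testosterone in medium quantified by MTBE extraction and HPLC-MS/MS; bidirectional fit versus DMSO, concentrations […] filtered by MTT-based maximum tolerated concentration.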
# [13] = molecular target: Thyroid hormone receptor alpha (Rattus norvegicus) + Thyroid hormone receptor beta (Rattus norvegicus) (UniProt P18113+P63059); experiment: TOX21_TR_LUC_GH3_Agonist_Followup: Tox21 GH3 Thyroid Hormone Receptor Agonism Luciferase Follow-Up Assay (AID 2283939)
# In short: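 Rat GH3 cells (1,500/well) in serum-free assay medium, treated with 15-point series, 92 uM to 5 nM final, for 24 h at 37C. Luciferase via ONE-Glo luminescence; gain of signal fitted against DMSO, T3 positive control.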
# [14] = molecular target: THRA (gene 7067) (UniProt P10827); experiment: TOX21_TRA_COA_Agonist_Followup_ratio: Tox21 Thyroid Hormone Receptor alpha Agonism through Coactivator Recruitment Follow-Up Assay, Ratio (AID 2283948; active means hit-call score of the fitted dose curve at least 0.9, where 1 is the maximum; inactive means score below 0.9)
# In short: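 Cell-free TR-FRET coactivator recruitment: GST-tagged TRα LBD (2.5 nM) with 0.10% BSA was incubated with compound, then fluorescein-SRC-2 peptide (200 nM) and Tb-anti-GST antibody (2 nM) added. 520:495 nm ratio normalized to DMSO (0%) and T3 (100%).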
# [15] = molecular target: THRB (gene 7068) (UniProt P10828); experiment: TOX21_TRB_BLA_Agonist_Followup_ratio: Tox21 Thyroid Hormone Receptor beta Agonism Beta-lactamase (BLA) Follow-Up Assay, Ratio (AID 2283954)
# In short: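 Human TRβ LBD–GAL4 DBD fusion in GeneBLAzer UAS-bla HEK293T cells; 11 concentrations in triplicate, 18 h at 37°C/5% CO2, T3 as agonist control. CCF4-AM substrate 2 h at room temperature; 460:530 nm ratio fitted for gain of signal versus DMSO.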
# [16] = molecular target: THRB (gene 7068) (UniProt P10828); experiment: TOX21_TRB_COA_Agonist_Followup_ratio: Tox21 Thyroid Hormone Receptor beta Agonism through Coactivator Recruitment Follow-Up Assay, Ratio (AID 2283963; active means hit-call score of the fitted dose curve at least 0.9, where 1 is the maximum; inactive means score below 0.9)
# In short: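 Agonism is measured as coactivator recruitment in a purified-protein TR-FRET format, using GST-TRβ LBD at 5.0 nM, fluorescein-SRC-2 peptide at 200 nM and Tb-labeled anti-GST antibody at 2 nM. Values are 520:495 nm ratios relative to DMSO (0%) and T3 (100%).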
# [17] = molecular target: Retinoic acid receptor RXR-alpha (Homo sapiens) (UniProt P19793); experiment: TOX21_TR_RXR_BLA_Agonist_Followup_ratio: Tox21 Thyroid Hormone Receptor beta Retinoid X Receptor alpha (RXRa) Agonism Beta-lactamase (BLA) Follow-Up Assay, Ratio (AID 2283968)
# In short: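 HEK293T RXRa-bla, qHTS; cpd 11-pt conc. in triplicate, 16 h 37C/5% CO2; CCF4-AM 2 h RT; ratio 460:530 nm; agonist direction vs DMSO; 9-cis retinoic acid as positive control.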
# [18] = TOX21_TR_RXR_BLA_Agonist_Followup_viability: Viability Assessment in the Tox21 Thyroid Hormone Receptor beta Retinoid X Receptor alpha (RXRa) Agonism Beta-lactamase (BLA) Follow-Up Assay (AID 2283970)
# In short: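 Cells: HEK293T RXRa-UAS-bla, 2,500/well; medium phenol red-free DMEM + 2% charcoal-stripped FBS; 16h, 37C/5% CO2; qHTS concentration series. Read: CellTiter-Glo luminescence (ATP); bidirectional fit, DMSO = baseline.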
# [19] = CEETOX_H295R_ESTRADIOL_noMTC: CeeTox H295R High-throughput Steroidogenesis Assay for Estradiol, maximum tolerated concentration (MTC) filtered results only (AID 2283919; active means hit-call score of the fitted dose curve at least 0.9, where 1 is the maximum; inactive means score below 0.9); details: actives raise or lower the signal
# In short: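 H295R human adrenal cells pre-stimulated 48 h with 10 uM forskolin, then exposed 48 h to chemical (0.1% DMSO final). Estradiol in medium measured by HPLC-MS/MS after MTBE extraction and dansyl derivatization; bidirectional fit versus DMSO, concentrations not MTT-filtered.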
# [20] = CEETOX_H295R_ESTRONE_noMTC: CeeTox H295R High-throughput Steroidogenesis Assay for Estrone, maximum tolerated concentration (MTC) filtered results only (AID 2283921; active means hit-call score of the fitted dose curve at least 0.9, where 1 is the maximum; inactive means score below 0.9); details: actives raise or lower the signal
# In short: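 H295R cells prestimulated 48 h with 10 uM forskolin, then exposed 48 h to chemical in 0.1% DMSO; medium estrone measured by HPLC-MS/MS after MTBE extraction and dansyl derivatization, fitted bidirectionally versus DMSO without MTT-based MTC filtering.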
# Chain of PGR (gene 5241) (P06401 whole entry, looked up): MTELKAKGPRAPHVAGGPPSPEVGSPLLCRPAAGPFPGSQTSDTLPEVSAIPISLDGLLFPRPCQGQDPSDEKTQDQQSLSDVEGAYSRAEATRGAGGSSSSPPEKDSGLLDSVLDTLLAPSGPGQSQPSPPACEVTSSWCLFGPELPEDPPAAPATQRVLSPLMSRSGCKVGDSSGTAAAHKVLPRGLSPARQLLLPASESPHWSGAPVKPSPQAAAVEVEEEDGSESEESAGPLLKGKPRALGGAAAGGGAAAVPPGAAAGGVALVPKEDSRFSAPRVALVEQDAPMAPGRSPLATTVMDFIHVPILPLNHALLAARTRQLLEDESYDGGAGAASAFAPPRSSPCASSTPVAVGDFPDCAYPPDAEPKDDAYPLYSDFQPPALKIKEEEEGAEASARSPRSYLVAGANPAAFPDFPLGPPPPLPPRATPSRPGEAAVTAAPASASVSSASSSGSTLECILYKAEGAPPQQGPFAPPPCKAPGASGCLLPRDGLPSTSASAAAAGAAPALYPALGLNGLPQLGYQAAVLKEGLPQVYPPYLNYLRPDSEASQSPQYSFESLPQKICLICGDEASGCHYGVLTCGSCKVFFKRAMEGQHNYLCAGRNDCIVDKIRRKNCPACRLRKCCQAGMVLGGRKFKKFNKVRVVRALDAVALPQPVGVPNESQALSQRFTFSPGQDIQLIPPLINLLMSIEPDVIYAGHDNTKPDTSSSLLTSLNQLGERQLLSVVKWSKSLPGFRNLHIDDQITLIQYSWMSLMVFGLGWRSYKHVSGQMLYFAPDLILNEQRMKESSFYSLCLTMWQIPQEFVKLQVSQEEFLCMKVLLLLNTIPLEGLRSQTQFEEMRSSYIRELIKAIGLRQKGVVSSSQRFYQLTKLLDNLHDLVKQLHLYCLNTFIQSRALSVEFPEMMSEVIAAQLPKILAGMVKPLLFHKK
# Chain of Nucleoli Translocation, AR (gene 367) (P10275 whole entry, looked up): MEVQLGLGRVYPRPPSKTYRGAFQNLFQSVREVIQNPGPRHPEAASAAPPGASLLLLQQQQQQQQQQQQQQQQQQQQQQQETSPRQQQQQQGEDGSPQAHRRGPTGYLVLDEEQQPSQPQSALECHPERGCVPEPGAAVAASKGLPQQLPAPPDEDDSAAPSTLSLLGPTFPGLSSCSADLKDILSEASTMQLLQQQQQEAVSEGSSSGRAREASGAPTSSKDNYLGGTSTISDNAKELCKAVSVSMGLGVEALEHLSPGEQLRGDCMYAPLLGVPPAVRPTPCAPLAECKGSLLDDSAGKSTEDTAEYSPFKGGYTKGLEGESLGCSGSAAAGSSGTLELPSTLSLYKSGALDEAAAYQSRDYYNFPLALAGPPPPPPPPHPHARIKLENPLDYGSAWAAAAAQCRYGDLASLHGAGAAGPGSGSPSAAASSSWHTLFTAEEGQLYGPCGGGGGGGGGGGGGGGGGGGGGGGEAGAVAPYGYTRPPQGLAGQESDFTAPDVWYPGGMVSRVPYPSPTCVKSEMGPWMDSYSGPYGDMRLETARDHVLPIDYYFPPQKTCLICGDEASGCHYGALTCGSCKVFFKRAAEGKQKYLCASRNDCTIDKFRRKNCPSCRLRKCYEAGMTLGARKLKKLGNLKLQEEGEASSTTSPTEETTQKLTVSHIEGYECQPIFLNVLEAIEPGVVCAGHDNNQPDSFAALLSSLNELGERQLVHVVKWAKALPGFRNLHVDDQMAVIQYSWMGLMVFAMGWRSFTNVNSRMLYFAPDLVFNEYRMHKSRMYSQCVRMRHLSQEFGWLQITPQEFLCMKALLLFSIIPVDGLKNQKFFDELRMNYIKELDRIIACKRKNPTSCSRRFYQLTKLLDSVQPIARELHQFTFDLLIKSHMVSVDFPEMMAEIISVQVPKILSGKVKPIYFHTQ
# Chain of Ratio of Nucleoli Translocation and Cytoplasm, AR (gene 367) (P10275 whole entry, looked up, the tested form may be a part): as the sequence (P10275 whole entry, looked up) above
# Chain of THRB (gene 7068) (P10828 whole entry, looked up, the tested form may be a part): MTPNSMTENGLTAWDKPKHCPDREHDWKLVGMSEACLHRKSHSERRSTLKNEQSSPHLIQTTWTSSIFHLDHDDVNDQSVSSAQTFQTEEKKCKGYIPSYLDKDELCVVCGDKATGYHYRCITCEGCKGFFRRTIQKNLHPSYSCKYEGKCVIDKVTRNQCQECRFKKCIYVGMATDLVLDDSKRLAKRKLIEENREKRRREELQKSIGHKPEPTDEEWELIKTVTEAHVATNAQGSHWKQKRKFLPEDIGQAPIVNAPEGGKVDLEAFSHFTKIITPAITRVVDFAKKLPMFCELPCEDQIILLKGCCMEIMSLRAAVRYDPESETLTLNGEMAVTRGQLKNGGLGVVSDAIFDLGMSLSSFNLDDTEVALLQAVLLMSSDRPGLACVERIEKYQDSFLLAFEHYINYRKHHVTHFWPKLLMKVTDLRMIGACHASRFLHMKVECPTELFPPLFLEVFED
# Chain of Thyroid hormone receptor alpha (Rattus norvegicus) + Thyroid hormone receptor beta (Rattus norvegicus) (P63059 whole entry, looked up): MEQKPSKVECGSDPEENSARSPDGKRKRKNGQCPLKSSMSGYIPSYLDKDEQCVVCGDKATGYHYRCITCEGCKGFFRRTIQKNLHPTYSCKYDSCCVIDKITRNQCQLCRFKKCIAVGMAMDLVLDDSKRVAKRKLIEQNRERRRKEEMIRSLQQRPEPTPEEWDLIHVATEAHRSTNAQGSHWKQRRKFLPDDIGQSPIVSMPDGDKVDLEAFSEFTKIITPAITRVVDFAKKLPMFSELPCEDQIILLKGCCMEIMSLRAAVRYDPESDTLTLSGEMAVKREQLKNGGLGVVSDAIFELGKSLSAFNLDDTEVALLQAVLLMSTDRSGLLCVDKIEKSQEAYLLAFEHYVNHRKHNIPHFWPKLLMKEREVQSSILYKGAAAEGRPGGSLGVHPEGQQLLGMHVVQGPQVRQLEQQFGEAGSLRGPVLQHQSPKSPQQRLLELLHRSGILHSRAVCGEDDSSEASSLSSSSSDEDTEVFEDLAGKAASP
# Chain of Thyroid hormone receptor alpha (Rattus norvegicus) + Thyroid hormone receptor beta (Rattus norvegicus) (P18113 whole entry, looked up): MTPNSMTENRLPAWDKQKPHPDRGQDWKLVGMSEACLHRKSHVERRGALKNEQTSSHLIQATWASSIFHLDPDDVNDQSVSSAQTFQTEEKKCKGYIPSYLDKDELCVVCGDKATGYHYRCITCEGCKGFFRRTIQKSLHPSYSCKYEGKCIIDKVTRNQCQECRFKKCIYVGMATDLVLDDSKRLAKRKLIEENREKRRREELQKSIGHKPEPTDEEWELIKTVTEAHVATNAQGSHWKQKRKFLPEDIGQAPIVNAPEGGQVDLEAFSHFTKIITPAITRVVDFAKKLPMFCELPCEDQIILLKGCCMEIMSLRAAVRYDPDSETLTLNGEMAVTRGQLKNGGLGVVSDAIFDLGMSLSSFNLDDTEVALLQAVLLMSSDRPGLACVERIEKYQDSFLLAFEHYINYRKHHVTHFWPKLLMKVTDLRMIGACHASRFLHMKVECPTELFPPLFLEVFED
# Chain of Retinoic acid receptor RXR-alpha (Homo sapiens) (P19793 whole entry, looked up): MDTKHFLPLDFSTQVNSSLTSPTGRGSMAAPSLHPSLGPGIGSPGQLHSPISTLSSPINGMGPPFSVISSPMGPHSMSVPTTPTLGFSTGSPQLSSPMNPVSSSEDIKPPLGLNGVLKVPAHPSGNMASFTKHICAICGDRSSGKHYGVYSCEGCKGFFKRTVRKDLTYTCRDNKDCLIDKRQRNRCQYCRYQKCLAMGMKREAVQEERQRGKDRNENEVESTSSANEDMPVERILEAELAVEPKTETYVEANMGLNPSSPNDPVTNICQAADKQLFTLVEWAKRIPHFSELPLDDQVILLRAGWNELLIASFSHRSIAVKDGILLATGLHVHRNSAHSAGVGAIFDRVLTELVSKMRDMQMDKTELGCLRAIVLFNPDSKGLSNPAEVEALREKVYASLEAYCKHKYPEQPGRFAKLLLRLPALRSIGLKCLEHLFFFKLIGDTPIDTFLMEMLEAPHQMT
# Chain of THRA (gene 7067) (P10827 whole entry, looked up, the tested form may be a part): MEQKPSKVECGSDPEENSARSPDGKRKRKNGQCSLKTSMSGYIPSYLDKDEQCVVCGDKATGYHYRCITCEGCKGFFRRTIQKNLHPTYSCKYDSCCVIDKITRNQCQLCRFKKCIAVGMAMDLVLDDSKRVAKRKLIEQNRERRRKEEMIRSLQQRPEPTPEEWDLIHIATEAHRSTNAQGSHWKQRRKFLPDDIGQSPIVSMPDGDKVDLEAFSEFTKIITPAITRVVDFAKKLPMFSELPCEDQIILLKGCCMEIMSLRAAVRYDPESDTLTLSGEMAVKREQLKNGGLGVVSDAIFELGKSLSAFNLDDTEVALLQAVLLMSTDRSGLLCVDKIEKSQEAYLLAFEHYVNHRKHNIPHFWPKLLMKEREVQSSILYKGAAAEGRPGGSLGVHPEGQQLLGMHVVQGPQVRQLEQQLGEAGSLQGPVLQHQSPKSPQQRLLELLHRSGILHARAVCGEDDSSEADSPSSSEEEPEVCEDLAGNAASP
compound,measurement,setting,value
[Co],outcome,[1],inactive
same,outcome,[2],inactive
O=C(O)C(F)(F)C(F)(F)C(F)(F)C(F)(F)C(F)(F)C(F)(F)C(F)(F)C(F)(F)C(F)(F)C(F)(F)C(F)(F)C(F)(F)C(F)(F)F,AC50,[3],23.7 µM (active)
O=C(O)C=C(C(F)(F)F)C(F)(F)F,AC50,[3],20.2 µM (active)
C(=C(c1ccccc1)c1ccccc1)c1ccccc1,AC50,[4],30.7 µM (active)
same,outcome,[5],inactive
same,outcome,[6],inactive
same,AC50,[7],32.3 µM (active)
CNC(=S)NC,outcome,[1],inactive
same,outcome,[8],inactive
C=CC(=O)OCC(F)(F)C(F)(F)C(F)(F)C(F)(F)COC(=O)C=C,AC50,[3],5.82 µM (active)
C#C[C@]1(O)CC[C@H]2[C@@H]3CCc4cc(OC)ccc4[C@H]3CC[C@@]21C,outcome,[4],inactive
same,outcome,[5],inactive
same,outcome,[6],inactive
same,outcome,[7],inactive
same,outcome,[9],inactive
CC(Cc1ccc(O)c(O)c1)C(C)Cc1ccc(O)c(O)c1 (centres undefined),AC50,[3],6.62 µM (active)
CCCCCCCOC(=O)c1ccccc1C(=O)OCCCCCCC,outcome,[10],inactive
same,outcome,[11],inactive
same,outcome,[12],inactive
CCCCCCOC(=O)c1ccccc1O,outcome,[1],inactive
same,outcome,[2],inactive
same,outcome,[8],inactive
CCN(Cc1cccc(S(=O)(=O)O)c1)c1ccc(C(=C2C=CC(=[N+](CC)Cc3cccc(S(=O)(=O)O)c3)C=C2)c2ccc(O)cc2S(=O)(=O)[O-])cc1,AC50,[3],65 µM (active)
O=C(O)C(F)(F)C(F)(F)C(F)(F)C(F)(F)C(F)(F)C(F)(F)C(F)(F)C(F)(F)C(F)(F)C(F)F,AC50,[3],88.7 µM (active)
CC(C)OC(=O)c1ccccc1C(=O)OC(C)C,outcome,[10],inactive
same,outcome,[11],inactive
O=C(O)C(F)(F)C(F)(F)C(F)(F)C(F)(F)C(F)(F)C(F)(F)C(F)(F)C(F)(F)C(F)(F)C(F)(F)C(F)(F)C(F)(F)F,AC50,[3],39 µM (active)
O=S(=O)(O)c1ccc2ccccc2c1,outcome,[13],inactive
same,outcome,[14],inactive
same,outcome,[15],inactive
same,outcome,[16],inactive
same,outcome,[17],inactive
same,outcome,[18],inactive
O=C(O)C(F)(F)C(F)(F)C(F)(F)C(F)(F)C(F)(F)C(F)(F)C(F)(F)C(F)(F)Cl,outcome,[3],inactive
O=C(Cl)C(F)(F)C(F)(F)C(F)(F)C(F)(F)C(F)(F)C(F)(F)C(F)(F)C(F)(F)F,AC50,[3],165 µM (active)
Nc1ccc(S(=O)(=O)Nc2nccs2)cc1,outcome,[18],inactive
CCCCCCC(C)OC(=O)CCCCC(=O)OC(C)CCCCCC (centres undefined),outcome,[1],inactive
COC(=O)C1CCC(C(=O)OC)CC1 (centres undefined),outcome,[19],inactive
same,outcome,[11],inactive
same,outcome,[20],inactive
CN(C)Cc1ccccc1O,outcome,[1],inactive
same,outcome,[2],inactive
same,outcome,[8],inactive
